According to PubChem BioAssay AID493168 (National Center for Advancing Translational Sciences (NCATS), 2011):
Results filed as inconclusive are left out. Calls of active or inactive are those of the source. Calls follow the shape of the dose curve; as a rule, active = well fitted inhibition curve with a large enough effect; inconclusive = small, poorly fitted or top-dose-only effect, or effect the other way; inactive = flat fitted curve, though single readings scatter.

Target: Ubiquitin carboxyl-terminal hydrolase 2 (Homo sapiens) (UniProt O75604)
Sequence (O75604 whole entry, looked up): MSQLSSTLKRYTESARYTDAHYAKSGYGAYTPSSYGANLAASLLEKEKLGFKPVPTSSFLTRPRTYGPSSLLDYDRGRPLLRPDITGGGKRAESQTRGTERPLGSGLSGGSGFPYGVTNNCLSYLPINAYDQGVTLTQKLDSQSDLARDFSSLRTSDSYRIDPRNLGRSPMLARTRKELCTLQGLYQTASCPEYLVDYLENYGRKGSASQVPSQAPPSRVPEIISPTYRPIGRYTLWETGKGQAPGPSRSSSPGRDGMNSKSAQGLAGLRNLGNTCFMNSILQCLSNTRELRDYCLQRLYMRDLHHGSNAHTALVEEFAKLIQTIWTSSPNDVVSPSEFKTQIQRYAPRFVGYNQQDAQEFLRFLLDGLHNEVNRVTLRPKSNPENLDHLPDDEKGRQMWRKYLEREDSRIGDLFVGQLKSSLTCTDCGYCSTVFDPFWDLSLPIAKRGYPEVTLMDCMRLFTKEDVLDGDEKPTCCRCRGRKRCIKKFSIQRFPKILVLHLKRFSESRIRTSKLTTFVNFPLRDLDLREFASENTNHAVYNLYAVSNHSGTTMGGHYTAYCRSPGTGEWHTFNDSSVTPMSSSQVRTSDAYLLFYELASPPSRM
Test: Confirmation Assay for Inhibitors of Ubiquitin-specific Protease USP2a Using CHOP2 as the Reporter; also: nearly all actives have a fitted effect of over 55% in size;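 as to activity change, negative = inhibition: plate controls were DMSO wells for no effect and full inhibition by NEM control for full effect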
Conditions: USP2 core, Ub-CHOP2 coupled reporter fluorescence; series mostly up to 38.3 µM; activity change, negative = inhibition: at the top concentration
Method in brief: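 Ub-CHOP2 cleavage coupled to reporter activation was read by fluorescence after 60 min at RT, with 25 nM final Ub-CHOP2 and substrate. Enzyme (10 nM final USP2 core) first sat 30 min with compound; data were normalized to NEM and fitted to concentration-response curves.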
Potency is read from the fitted curve at half-maximal effect.

Compound | activity change, negative = inhibition | Potency
Cc1cc(C)cc(C(=O)Nc2ccc(N3CCCC3)cc2)c1 | -18.2% (inactive) | –
O=C(Nc1ccc(S(=O)(=O)Nc2ncccn2)cc1)c1ccc(S(=O)(=O)N2CCCC2)cc1 | -1.15% (inactive) | –
COc1cc(C(O)P(=O)(OC(C)C)c2ccc(N(C)C)cc2)cc(OC)c1OC (configuration not stated) | 5.9% (inactive) | –
Cn1c(C(=O)NCCN2CCOCC2)cc2c(=O)n(C)c3ccccc3c21 | -0.508% (inactive) | –
COCCCNC(=O)C1CCN(c2nc(C)cc(C)n2)CC1 | 1.61% (inactive) | –
CN(C)c1ccc(/C=C(/NC(=O)c2ccccc2)C(=O)N/N=C/c2ccc([N+](=O)[O-])c(O)c2)cc1 | -15.8% (inactive) | –
Cc1cc(C)cc(NC(=O)CSc2nc3c(c(=O)[nH]2)CN(Cc2ccc(F)cc2)CC3)c1 | -4.37% (inactive) | –
O=C1NC(=Nc2ccc3ccccc3c2)S/C1=C/c1ccco1 | -20.7% (inactive) | –
CCCSCCCNC(=O)CC1Oc2ccccc2NC1=O (configuration not stated) | -2.19% (inactive) | –
NC1=NC2(CCC(c3ccccc3)CC2)n2c(nc3ccccc32)N1 (configuration not stated) | 1.88% (inactive) | –
CCCCC(CC)CN=C(N)NC(N)=NCCCCCCN=C(N)NC(N)=NCC(CC)CCCC (configuration not stated) | – | 4.65 µM (active)
CCOc1ccccc1N(CC(=O)NC(C)(C)C)C(=O)c1ccc(CN2CCOCC2)o1 | -4.17% (inactive) | –
Clc1ccc2c(N/N=C/c3ccc(Br)cc3)ccnc2c1 | – | 13.1 µM (active)
Cc1ccc2[nH]c(C)c(CCNC(=O)c3cc4cc([N+](=O)[O-])ccc4oc3=O)c2c1 | -1.5% (inactive) | –
Cc1cccc(Nc2nc(NCc3ccco3)c3ccccc3n2)c1 | -6.47% (inactive) | –
COc1cc(C)c(S(=O)(=O)NCc2ccc3c(c2)OCO3)cc1C | 5.8% (inactive) | –
COc1cc(C2C(C#N)=C(N)Oc3c2ccc2ccccc32)ccc1OCC(=O)Nc1cccc(C)c1 (configuration not stated) | -2% (inactive) | –
